Reference: the supplement of paper PMC10981050
“And” between values parts separate entries of the source, which are not always exact repeats. Identical values can stand only once. Counter-ions that a name gives are not always drawn.

How the values were obtained:
Assay in all cases: cell viability relative to vehicle control; higher = less cytotoxic
Settings in all cases: 10 µM
K562 = system: K562
Summary of the method: (§1)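 Each screen used CRISPR-edited mutant and wild-type clones from four leukaemia lines. Compounds were acoustically dispensed at a single 10 µM dose, and CellTiter-Glo luminescence was read after 48 h with the supernatant first removed. Viability was analysed in Genedata Screener and given as percent of the on-plate vehicle control.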

MARIMO = system: MARIMO
Summary of the method: as §1

MOLM14 = system: MOLM14
Summary of the method: as §1

OCI-AML2 = system: OCI-AML2
Summary of the method: as §1

Compound	cell viability (K562; SRSF2 genotype: SRSF2 P95H/wt)	cell viability (K562; SRSF2 genotype: SRSF2 wt/wt) [%]	cell viability (MARIMO; SRSF2 genotype: SRSF2 P95H/wt) [%]	cell viability (MARIMO; SRSF2 genotype: SRSF2 wt/wt) [%]	cell viability (MOLM14; SRSF2 genotype: SRSF2 P95H/wt) [%]	cell viability (MOLM14; SRSF2 genotype: SRSF2 wt/wt) [%]	cell viability (OCI-AML2; SRSF2 genotype: P95H/wt) [%]	cell viability (OCI-AML2; SRSF2 genotype: wt/wt) [%]
C[C@H](CC[C@@]1(O)O[C@H]2C[C@H]3[C@@H]4CC=C5C[C@@H](O[C@@H]6O[C@H](CO)[C@@H](O[C@@H]7O[C@@H](C)[C@H](O)[C@@H](O)[C@H]7O)[C@H](O)[C@H]6O[C@@H]6O[C@@H](C)[C@H](O)[C@@H](O)[C@H]6O)CC[C@]5(C)[C@H]4CC[C@]3(C)[C@H]2[C@@H]1C)CO[C@@H]1O[C@H](CO)[C@@H](O)[C@H](O)[C@H]1O [Protodioscin]	0.86% and 0.6%	3.02	0.64	0.77	0.49	0.55	0.74	0.5
C[C@@H]1O[C@@H](O[C@H]2[C@H](O[C@H]3CC[C@@]4(C)[C@@H](CC[C@]5(C)[C@@H]4CC=C4[C@@H]6CC(C)(C)CC[C@]6(C(=O)O)CC[C@]45C)[C@]3(C)CO)OC[C@H](O)[C@@H]2O)[C@H](O)[C@H](O)[C@H]1O	33.7% and 24.8%	40.6	71.8	74.1	39	45.4	45	48.8
CCC1(c2c[nH]cn2)Cc2ccccc2C1 [Atipamezole]	82.9% and 78.3%	81.6	83.2	85.9	78.9	88.9	90	89.7
Nc1ncnc2c1ncn2C(C=O)OC(C=O)CO (configuration not stated) [Adenosine Dialdehyde (ADOX)]	67.4% and 74.4%	69.3	60.7	59.4	25.3	14.5	40.4	42.5
CCc1cc2c(cc1N1CCC(N3CCOCC3)CC1)C(C)(C)c1[nH]c3cc(C#N)ccc3c1C2=O	91.7% and 98.6%	105	63.9	86.3	66.7	80.5	71.7	52.2
O=S(=O)(O)c1cc(O)ccc1O [Calcium Dobesilate]	104% and 94.7%	103	103	110	98.4	103	104	103
CCCCC(=O)O[C@H]1CC[C@H]2[C@@H]3CCc4cc(O)ccc4[C@H]3CC[C@]12C [Estradiol valerate]	84.7% and 95.4%	94.2	84.7	69.3	69.9	69.2	45	30.4
COC(=O)C1=CO[C@@H](O)[C@@H]2C(CO)=CC[C@H]12 [Genipin]	94.8% and 97.4%	95.1	71.1	85.7	78	90.4	26.4	41.1
Cc1ccccc1C(=O)Nc1ccc(C(=O)N2CCCC(O)c3cc(Cl)ccc32)c(C)c1 (configuration not stated)	89.3% and 84.8%	85.7	80.7	99.9	84.2	91.7	91.6	83
CCN(CC)CCOC(=O)c1ccc(N)cc1 [Procaine]	100% and 99%	102	99.6	108	107	105	104	101
CC(=O)O[C@]1(C(C)=O)CC[C@H]2[C@@H]3C=C(Cl)C4=CC(=O)[C@@H]5C[C@@H]5[C@]4(C)[C@H]3CC[C@@]21C [Cyproterone acetate]	87.2% and 85.8%	84.7	66.1	71.6	86.2	93.3	75	77.4
CCCCCCCCCCCC[N+](C)(C)CCOc1ccccc1 [Domiphen Bromide]	7.02% and 4.79%	5.16	0.45	0.55	0.35	0.39	0.4	0.43
NC(=O)c1ccc(-c2nc(-c3ccc4c(c3)OCCO4)c(-c3ccccn3)[nH]2)cc1	102% and 103%	92.9	98.5	103	97.5	97.6	99.6	96.8
CCOC(=O)c1cc(O)c(O)c(O)c1 [Ethyl gallate]	98.4% and 88.5%	87.8	72.1	88.3	78.5	87.2	80.6	86.8
Cc1c(C(=O)Nc2ccc(N3C[C@@H](C)O[C@@H](C)C3)nc2)cccc1-c1ccc(OC(F)(F)F)cc1 [LDE225 (NVP-LDE225, Erismodegib)]	82.9% and 91.2%	91.9	86.2	102	87.7	95.9	77.6	85
Cc1cc(NC(=O)c2cccc(NC(=O)/C=C/CN(C)C)c2)ccc1Nc1nccc(-c2cccnc2)n1	59.8% and 60.8%	65.5	53.1	50.7	6.36	6.17	17.2	26.6
CC(C)N(CCCNC(=O)Nc1ccc(C(C)(C)C)cc1)C[C@H]1O[C@@H](n2ccc3c(N)ncnc32)[C@H](O)[C@@H]1O	94.6% and 92.6%	86.1	89.3	96.9	95.5	92	84.3	89.6
Cc1nc(NC(=O)N2CCC[C@H]2C(N)=O)sc1-c1ccnc(C(C)(C)C(F)(F)F)c1 [Alpelisib (BYL719)]	93.3% and 102%	90.4	55.6	52.6	52.6	65.1	32.2	41
COc1nc(C)cnc1NS(=O)(=O)c1cccnc1-c1ccc(-c2nnco2)cc1 [Zibotentan (ZD4054)]	98.4% and 103%	98.4	99	97.6	100	97.5	102	105
CCOC(=O)[C@@H](N)Cc1ccc(-c2cc(O[C@H](c3ccc(Cl)cc3-n3ccc(C)n3)C(F)(F)F)nc(N)n2)cc1 [LX1606 hippurate]	64.2% and 52.4%	57.2	68.9	72.7	14.2	44.5	4.73	12.2

Compound	cell viability (K562; SRSF2 genotype: SRSF2 P95H/wt)	cell viability (K562; SRSF2 genotype: SRSF2 wt/wt) [%]	cell viability (MARIMO; SRSF2 genotype: SRSF2 P95H/wt) [%]	cell viability (MARIMO; SRSF2 genotype: SRSF2 wt/wt) [%]	cell viability (MOLM14; SRSF2 genotype: SRSF2 P95H/wt) [%]	cell viability (MOLM14; SRSF2 genotype: SRSF2 wt/wt) [%]	cell viability (OCI-AML2; SRSF2 genotype: P95H/wt) [%]	cell viability (OCI-AML2; SRSF2 genotype: wt/wt) [%]
COc1cc(/C=C/C(=O)N2CCN(CC(=O)N3CCCC3)CC2)cc(OC)c1OC [Cinepazide maleate]	102% and 105%	99.2	99.5	106	106	105	106	108
O=[N+]([O-])c1ccc2c(c1)S(=O)(=O)C=C2 [Stattic]	8.02% and 0.43%	0.74	0.14	0.16	0.12	0.25	0.06	0.06
CCOC(=O)OC(C)OC1=C(C(=O)Nc2ccccn2)N(C)S(=O)(=O)c2ccccc21 (configuration not stated) [Ampiroxicam]	96.8% and 104%	92.4	101	95.9	93	95.9	104	96
Cn1cc(/C=C2\C(=O)Nc3cccnc32)c2ccccc21	98% and 98.2%	96.4	91.2	94.3	25.7	22.9	49.4	56.2
CC(C)=CCC[C@](C)(O[C@@H]1O[C@H](CO[C@@H]2O[C@H](CO)[C@@H](O)[C@H](O)[C@H]2O)[C@@H](O)[C@H](O)[C@H]1O)[C@H]1CC[C@]2(C)[C@@H]1[C@H](O)C[C@@H]1[C@@]3(C)CC[C@H](O[C@@H]4O[C@H](CO)[C@@H](O)[C@H](O)[C@H]4O)C(C)(C)[C@@H]3CC[C@]12C [Gypenoside XVII]	112% and 100%	109	108	103	110	106	106	106
C[C@@H]1CC(=O)NN=C1c1ccc(NN=C(C#N)C#N)cc1 [Levosimendan]	92.4% and 105%	99.4	68.9	86	94.7	81.7	69.8	67.1
CC/C(=C(/c1ccc(/C=C/C(=O)O)cc1)c1ccc2[nH]ncc2c1)c1ccc(F)cc1Cl [Brilanestrant (GDC-0810, ARN-810)]	100% and 106%	96.2	102	95.1	86.8	92.3	96.9	102
OC[C@@H](O)[C@@H](O)[C@@H](O)CO [Ribitol (Adonitol)]	94.5% and 97%	96.2	89.7	93.4	97.9	94.3	90	97.9
COc1cccc2c1C(=O)c1c(O)c3c(c(O)c1C2=O)CC(O)(C(=O)CO)CC3OC1CC(N)C(O)C(C)O1 (configuration not stated) [Doxorubicin (Adriamycin) HCl]	4.96% and 11.8%	6.38	5.57	2.71	1	0.45	2.05	12.5
CC(Oc1cc(-c2cnn(C3CCNCC3)c2)cnc1N)c1c(Cl)ccc(F)c1Cl [(S)-crizotinib]	85.7% and 81%	74.8	84.4	92	78.2	86.2	88.8	75.3
CC(C)Oc1ccc2c(=O)c(-c3ccccc3)coc2c1 [Ipriflavone]	88.2% and 88.5%	94	85.2	88.1	110	113	71.6	75.8
CCC(C)n1ncn(-c2ccc(N3CCN(c4ccc(OCC5COC(Cn6cncn6)(c6ccc(Cl)cc6Cl)O5)cc4)CC3)cc2)c1=O (configuration not stated) [Itraconazole (Sporanox)]	76.7% and 94.4%	83.1	49.6	55	71.1	96.7	50.8	55.4
C[C@@H]1O[C@@H](O[C@@H]2[C@@H](O)[C@H](OCCc3ccc(O)c(O)c3)O[C@H](COC(=O)/C=C/c3ccc(O)c(O)c3)[C@H]2O)[C@H](O)[C@H](O)[C@H]1O [Isoacteoside]	101% and 104%	91.6	99	103	94.9	101	100	106
Nc1nc(F)nc2c1ncn2[C@@H]1O[C@H](COP(=O)(O)O)[C@@H](O)[C@@H]1O [Fludarabine Phosphate (Fludara)]	105% and 112%	98.7	64.2	84.9	88.1	101	6.47	10.8
C=C(CCC=C(C)C)[C@H]1CC[C@]2(C)[C@@H]1[C@H](O)C[C@@H]1[C@@]3(C)CC[C@H](O[C@@H]4O[C@H](CO)[C@@H](O)[C@H](O)[C@H]4O[C@@H]4O[C@H](CO)[C@@H](O)[C@H](O)[C@H]4O)C(C)(C)[C@@H]3CC[C@]12C [Ginsenoside Rk1]	107% and 97.8%	107	105	104	108	104	100	104
O.O.O.O.O.O.O.[Cl][La]([Cl])[Cl] [Lanthanum(III) chloride heptahydrate]	107% and 102%	102	109	114	107	104	99.2	99.4
OB1OCc2cc(F)ccc21 [Tavaborole (AN-2690)]	88.2% and 85.6%	84.3	85.4	87.8	82.8	85.1	87.8	82.8
OC[C@H]1O[C@H](O[C@H]2O[C@H](CO)[C@@H](O)[C@H](O)[C@H]2O)[C@H](O)[C@@H](O)[C@@H]1O [D-(+)-Trehalose dihydrate]	103% and 99.5%	102	106	111	104	108	105	108
O=c1cc(-c2ccc(O)c(O)c2)oc2c([C@@H]3O[C@H](CO)[C@@H](O)[C@H](O)[C@H]3O)c(O)cc(O)c12 [Orientin]	104% and 101%	101	100	97.3	103	103	98.8	100
